Read-out in assay [1]: Macrophage colony-stimulating factor (MCSF), CSF1 (gene 1435)
The experiment in a line: BSK_hDFCGF_MCSF: BioMAP Diversity Plus: hDFCGF Assay for Macrophage colony-stimulating factor (MCSF) Biomarker Activity (AID 2283060). The note with it: primary human foreskin fibroblasts; actives raise or lower the signal. The procedure, abridged:
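ELISA read-out of M-CSF in human dermal foreskin fibroblast cultures, 24 h after chemical dosing; gain or loss of signal fitted bidirectionally relative to DMSO baseline.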

Assay [2] can be described thus: BSK_hDFCGF_SRB: Viability Assessment in the BioMAP Diversity Plus: hDFCGF Assay (AID 2283061).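 Note: cells exposed to compound for 24 h before the read.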 The conditions noted are these: primary human foreskin fibroblasts. The procedure, abridged: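 Primary human foreskin fibroblasts; 24 h post-dose; fixed 10% TCA, stained 0.1% SRB, A560 read; total protein as overt cytotoxicity measure; curves fit bidirectionally vs DMSO control.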

Read-out in assay [3]: TIMP metallopeptidase inhibitor 1 (TIMP1), TIMP1 (gene 7076)
In words: BSK_hDFCGF_TIMP1: BioMAP Diversity Plus: hDFCGF Assay for TIMP metallopeptidase inhibitor 1 (TIMP1) Biomarker Activity (AID 2283062). The conditions noted are these: primary human foreskin fibroblasts; actives raise or lower the signal. The procedure, abridged:
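ELISA readout of TIMP-1 from human dermal foreskin fibroblast cultures 24 h post-dosing. Curves were fitted in both directions against DMSO baseline, with SRB total-protein staining in parallel cultures as a cytotoxicity check.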

Read-out in assay [4]: Monokine induced gamma interferon (MIG), CXCL9 (gene 4283)
The experiment in a line: BSK_hDFCGF_MIG: BioMAP Diversity Plus: hDFCGF Assay for Monokine induced gamma interferon (MIG) Biomarker Activity (AID 2283063). The note with it: primary human foreskin fibroblasts; actives raise or lower the signal. The procedure, abridged:
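Fibroblasts (human foreskin, primary) dosed, 24 h, MIG by ELISA; fit bidirectional vs DMSO.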

Read-out in assay [5]: Matrix Metallopeptidase 1 (MMP1), MMP1 (gene 4312)
In words: BSK_hDFCGF_MMP1: BioMAP Diversity Plus: hDFCGF Assay for Matrix Metallopeptidase 1 (MMP1) Biomarker Activity (AID 2283064). The conditions noted are these: primary human foreskin fibroblasts; actives raise or lower the signal. The procedure, abridged: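 MMP1 levels quantified by ELISA 24 h after dosing human dermal fibroblast cultures, with parallel SRB total-protein staining for overt cytotoxicity. Data fitted in both directions against DMSO baseline.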

Read-out in assay [6]: Vascular cell adhesion molecule 1 (VCAM1), VCAM1 (gene 7412)
In words: BSK_hDFCGF_VCAM1: BioMAP Diversity Plus: hDFCGF Assay for Vascular cell adhesion molecule 1 (VCAM1) Biomarker Activity (AID 2283065).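 For AC50: VCAM-1 protein level quantified by ELISA after 24 h chemical exposure.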 The conditions noted are these: primary human foreskin fibroblasts; actives raise or lower the signal. The procedure, abridged: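 ELISA read-out of VCAM-1 on human skin fibroblasts, 24 h post-dose; gain or loss of signal fitted bidirectionally against DMSO baseline.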

Read-out in assay [7]: Plasminogen activator inhibitor-1 (PAI1), SERPINE1 (gene 5054)
The experiment in a line: BSK_hDFCGF_PAI1: BioMAP Diversity Plus: hDFCGF Assay for Plasminogen activator inhibitor-1 (PAI1) Biomarker Activity (AID 2283066). The note with it: primary human foreskin fibroblasts; actives raise or lower the signal. The procedure, abridged:
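PAI-1 levels in human dermal foreskin fibroblasts were quantified by ELISA 24 h after dosing, with gain or loss analysed against DMSO. Overt cytotoxicity was checked by sulforhodamine B total-protein staining in parallel cultures.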

Read-out in assay [8]: Intercellular Adhesion Molecule 1 (ICAM1), ICAM1 (gene 3383)
In words: BSK_KF3CT_ICAM1: BioMAP Diversity Plus: KF3CT Assay for Intercellular Adhesion Molecule 1 (ICAM1) Biomarker Activity (AID 2283067). The note with it: primary human keratinocytes with fibroblasts; actives raise or lower the signal. The procedure, abridged:
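ELISA readout of ICAM-1; KF3CT human skin co-culture (keratinocytes + foreskin fibroblasts), 24 h post-dose; gain/loss fit vs DMSO baseline.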

Read-out in assay [9]: Interferon-gamma inducible Protein 10 (IP10), CXCL10 (gene 3627)
The experiment in a line: BSK_KF3CT_IP10: BioMAP Diversity Plus: KF3CT Assay for Interferon-gamma inducible Protein 10 (IP10) Biomarker Activity (AID 2283068). The conditions noted are these: primary human keratinocytes with fibroblasts; actives raise or lower the signal. The procedure, abridged:
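In a primary skin co-culture of keratinocytes and fibroblasts, IP-10 is quantified by ELISA at 24 h after dosing. SRB staining of parallel wells monitors overt toxicity. Curves are fitted both directions against DMSO.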

Assay [10] is described as follows: BSK_KF3CT_SRB: Viability Assessment in the BioMAP Diversity Plus: KF3CT Assay (AID 2283069).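 Note: read 24 h after compound addition.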 The note with it: primary human keratinocytes with fibroblasts. The procedure, abridged: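 Cytotoxicity was gauged by SRB staining (0.1% SRB, 10% TCA fixation, 560 nm) of parallel cultures at 24 h. The cells were primary human skin keratinocytes co-cultured with fibroblasts, and activity was fitted in both directions against DMSO.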

The source of these data is PubChem BioAssay (EPA / NIEHS).

Calls of active or inactive are those of the source. Rule for the calls: active = hit-call score of the fitted dose curve at least 0.9, where 1 is the maximum; inactive = score below 0.9.

In the case of `C=CC(=O)NC(C)(C)C`, the outcome in [1], in assay [2], in assay [3], in [4], in assay [5] and in assay [6] was inactive. Besides, the outcome in [7], in assay [8], in [9] and in assay [10] was inactive.
In the case of `O=C(Cl)c1c(Cl)c(Cl)c(C(=O)Cl)c(Cl)c1Cl`, the result in assay [1], in assay [2], in assay [3], in assay [4], in [5] and in assay [6] was inactive. The result in assay [8], in [9] and in [10] was inactive. Besides, in assay [7], the AC50 was 0.016 µM (active).
On to `CC/C=C\CCOC(=O)c1ccccc1O`, for which the AC50 was 13.1 µM (active) in assay [1]; 13.7 µM (active) in assay [2]; 12.4 µM (active) in [3]; 20 µM (active) in assay [4]; 13.3 µM (active) in [5]; 14.9 µM (active) in assay [6]. The AC50 was 11.6 µM (active) in assay [7], 20 µM (active) in [8], 31 µM (active) in assay [9] and 28.8 µM (active) in [10].
Consider `CC(c1cc(C(C)(C)C)cc(C(C)(C)C)c1O)c1cc(C(C)(C)C)cc(C(C)(C)C)c1O`, for which the outcome in [1], in [2], in assay [3], in assay [4], in assay [5] and in [6] was inactive. Also, the outcome in [8], in assay [9] and in assay [10] was inactive. Moreover, the AC50 in [7] is 0.358 µM (active).
In the case of `C=CC(=O)OCC(C)OCC(C)OCC(C)OC(=O)C=C` (stereo not given), the AC50 in assay [1] was 20 µM (active); in [2], 6.59 µM (active); in [3], 11 µM (active); in assay [4], 11.3 µM (active); in [5] it was 27.5 µM (active); in [6] it was 8.28 µM (active). Also, the AC50 in [7] was 6.86 µM (active); in [8], 18.1 µM (active); in assay [9], 28.1 µM (active); in assay [10], 31.9 µM (active).
Take `C=CC(=O)OCCCCCCCC(C)C`: the concentration at half-maximal activity (AC50) in assay [1] is 20 µM (active); in [2], 25.6 µM (active); in assay [4], 20 µM (active); in assay [6], 12.3 µM (active); in assay [7], 5.93 µM (active). The result in assay [3], in [5], in [8], in [9] and in [10] was inactive.
On to `c1ccc2sc(SSN3CCOCC3)nc2c1`, for which the AC50 in assay [1] was 9.39 µM (active); in assay [2], 7.52 µM (active); in assay [3] it was 10.7 µM (active); in assay [7], 4.82 µM (active); in [8], 10.7 µM (active); in assay [9], 23.8 µM (active). The AC50 in [10] was 10.3 µM (active). Besides, the result in [4], in assay [5] and in [6] was inactive.
Consider `CCCC(C)C(=O)OCC` (stereo not given), for which the outcome in assay [1], in [2], in [3], in assay [4], in assay [5] and in [6] was inactive. Besides, the result in assay [7], in [8], in [9] and in [10] was inactive.
Turning to `Nc1ccc(C(=O)O)cc1`, the result in assay [1], in assay [2], in assay [3], in [4], in assay [5] and in [6] was inactive. Further, the outcome in assay [7], in assay [8], in [9] and in assay [10] was inactive.
Turning to `CCOC(=O)C1=NN(c2ccc(Cl)cc2Cl)C(C)(C(=O)OCC)C1` (stereo not given), the outcome in assay [1], in [2], in assay [3], in assay [4], in [5] and in assay [6] was inactive. Further, the result in [7], in assay [8], in assay [9] and in [10] was inactive.
As to `CCCCC1C(=O)N(c2ccccc2)N(c2ccccc2)C1=O`, the result in assay [1], in assay [2], in assay [3], in [4], in [5] and in [6] was inactive. The result in assay [7], in assay [8], in [9] and in [10] was inactive.
In the case of `CCCCCCCCCCCC(C)=O`, the outcome in [1], in [2], in assay [3], in assay [4], in [5] and in assay [6] was inactive. Also, the outcome in assay [7], in assay [8], in assay [9] and in [10] was inactive.
Turning to `O=C1CCCCCCCCCCCN1`, the result in assay [1], in assay [2], in assay [3], in assay [4], in [5] and in assay [6] was inactive. For the same compound, the result in assay [7], in assay [8], in assay [9] and in assay [10] was inactive.
Take `CCCCCC1=CCCC1=O`: the outcome in assay [1], in assay [2], in assay [3], in [4], in assay [6] and in assay [7] was inactive. Also, the result in assay [8], in [9] and in [10] was inactive. In addition, in assay [5], the AC50 was 0.016 µM (active).
In the case of `O=C1CCCCCCCCCCC1`, the result in [1], in assay [2], in assay [3], in assay [4], in assay [5] and in assay [6] was inactive. In addition, the outcome in [7], in assay [8], in assay [9] and in assay [10] was inactive.
